Compound activity from PubChem BioAssay.
CHO-K1 Ca antag: nonselective inhibitor or artifact in parental CHO-K1 cells; ATP-induced calcium, Fluo-8 fluorescence; inhibition, % at 3 µM; hit rate 0.6% among 360,000; AID 602250;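 active = inhibition above a per-plate cutoff, the plate's mean sample inhibition plus 3 SD, cut at about 24% in these data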;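 also: 0% = DMSO plus EC80 ATP and 100% = DMSO alone without ATP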
CHRM1 antagonist: blocks human M1 muscarinic receptor; CHO-K1 hM1, Fluo-8 calcium fluorescence, ACh EC80 antagonist; inhibition, % at 3 µM; hit rate 1.3% among 360,000; AID 588852; P11229;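 active = percent inhibition above its own plate's cutoff, namely the mean of that plate's compound wells plus 3 SD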;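 also: peak over basal fluorescence ratio during 140 s after agonist addition; 0% = ACh EC80 plus DMSO and 100% = DMSO alone without agonist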
Target sequence (P11229 whole entry, looked up): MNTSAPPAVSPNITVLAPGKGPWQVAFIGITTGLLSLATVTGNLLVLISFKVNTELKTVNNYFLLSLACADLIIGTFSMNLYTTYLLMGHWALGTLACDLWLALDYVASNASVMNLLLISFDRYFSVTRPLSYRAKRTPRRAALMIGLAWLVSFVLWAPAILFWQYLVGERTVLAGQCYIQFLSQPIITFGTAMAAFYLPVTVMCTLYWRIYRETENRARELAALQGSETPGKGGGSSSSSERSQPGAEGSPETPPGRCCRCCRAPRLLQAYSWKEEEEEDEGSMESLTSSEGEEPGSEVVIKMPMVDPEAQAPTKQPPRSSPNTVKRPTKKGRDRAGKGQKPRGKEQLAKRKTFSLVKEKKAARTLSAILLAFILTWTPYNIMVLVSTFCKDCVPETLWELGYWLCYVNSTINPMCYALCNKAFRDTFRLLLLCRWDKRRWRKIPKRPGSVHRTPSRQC
CHRM1 PAM: potentiates human M1 receptor response to acetylcholine. P11229. CHO-K1 hM1, Fluo-8 calcium fluorescence, ACh EC20; 0% = ACh EC20, 100% = maximal ACh. activation, % at 3 µM. hit rate 0.088% among 360,000. AID 588819; in the data active = activation above about 19%, passing the limit was not always enough
M1 ag parental: nonselective activator or artifact in parental CHO-K1 cells. activation, % at 3 µM. hit rate 0.48% among 360,000. Fluo-8 calcium fluorescence; scaled to maximal ATP response, vehicle zero. AID 602248; in the data active = activation above about 15%;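 also: untransfected CHO-K1 host cells lacking M1 receptor as counterscreen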
CHRM1 agonist: human M1 muscarinic receptor agonism. P11229. CHO-K1 hM1, Fluo-8 calcium fluorescence, agonist mode; 0% DMSO, 100% acetylcholine EC100. activation, % at 3 µM. hit rate 0.33% among 360,000. AID 588814;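 active = activation above the run's mean compound activation plus 3 SD, cut at about 16% in these data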;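 also: peak over basal fluorescence ratio within a 140 s kinetic read after compound addition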
CHO-K1 Ca PAM: counter-screen for M1 PAMs: effect in parental CHO-K1 cells | ATP EC20, Fluo-8 calcium fluorescence; 0% at ATP EC20, 100% at ATP max | hit rate 0.02% among 360,000 | AID 602247 | activation, % at 3 µM;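 active = activation above the run cutoff, the mean activation of all test compounds plus 3 SD, cut at about 40% in these data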;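 also: peak over basal fluorescence ratio in a 140 s read after ATP addition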
* = called active by the depositor. An excerpt weighted towards active compounds, which were near 2.3% of everything screened.

SMILES	CHO-K1 Ca antag	CHRM1 antagonist	CHRM1 PAM	M1 ag parental	CHRM1 agonist	CHO-K1 Ca PAM
Cc1ccc(C2(C)NC(=O)N(CC(=O)N3CCN(S(=O)(=O)c4ccc(Cl)s4)CC3)C2=O)cc1 (centres undefined)	2	-2	2	1	-3	4
COc1ccc(C2c3c(-c4cc(Cl)c(C)cc4O)n[nH]c3C(=O)N2Cc2cccnc2)cc1OC (centres undefined)	2	80*	-21	0	-6	12
CC(CNC(=O)c1ccc(NC2=NC3CS(=O)(=O)CC3S2)cc1)c1ccccc1 (centres undefined)	-7	-14	8	1	-2	18
Cc1ccc(S(=O)(=O)N2[C@@H](c3ccc(C(C)(C)C)cc3)C(C(=O)O)=CC[C@H]2c2cccs2)cc1	34*	-13	10	0	-2	-12
Cc1cccc(NC(=O)C2CCN(S(=O)(=O)c3c(C)noc3/C=C/c3ccco3)CC2)n1	-5	5	-3	4	-3	15
O=c1oc2ccccc2c(Nc2ccc(Cl)cc2)c1[N+](=O)[O-]	-4	-1	-5	12	1	4
O=[N+]([O-])c1ccc(N2CCSCC2)cc1	7	-10	9	2	-14	19
CCN(C(=O)CSc1nnc(-c2ccccc2Cl)n1N)c1c(N)n(Cc2ccccc2)c(=O)[nH]c1=O	-11	-19	19	0	3	-10
CN(CCN(C)C(C)(C)C)C(=O)C(c1ccccc1)c1ccccc1	-2	97*	-27	1	-6	-10
OCC1(Cc2ccccc2Cl)CCN(C/C=C/c2ccccc2)CC1	3	62*	-26	3	-5	4
COc1ccccc1CCNCc1ccc(OC)c(OCc2ccccc2)c1	-17	34*	-24	20*	7	-6
O=C(Nc1ccccc1)Nc1ccc(S(=O)(=O)N2CCCCC2)cc1	24*	17	-10	11	6	4
Cc1ccc(S(=O)(=O)CC2CSc3nc4ccccc4n32)cc1 (centres undefined)	28*	20	-15	11	1	-11
CCC1(c2ccc(F)cc2)NC(=O)N(CC(=O)Nc2ccccc2C)C1=O (centres undefined)	-12	11	-3	16*	12	26
COCCN(CCOC)CC(O)COC(c1ccccc1)c1ccccc1 (centres undefined)	1	-12	-2	1	-16	22
Cc1no[n+]([O-])c1COc1cccc(/C=C2\N=C(c3ccccc3)OC2=O)c1	5	-10	11	-1	-3	13
O=S(=O)(Nc1ccc(-c2csc(-c3ccccc3)n2)cc1)c1ccc(F)cc1	-17	-12	7	1	-4	15
CCOc1ccccc1NC(=O)C1(S(=O)(=O)c2ccc(Cl)cc2)CC1	-18	-4	0	-1	-6	0
O=C(NC(=S)NC(CO)Cc1ccccc1)c1ccc(F)cc1 (centres undefined)	-12	-17	11	2	-2	24
CCOC(=O)Oc1ccc(/C=C2\N=C(C)OC2=O)cc1	-12	-16	8	0	-2	5
COCc1cc(C)nc(SCC[N+](C)(C)CC(=O)Nc2cccc(C(F)(F)F)c2)c1C#N	4	40*	-20	-1	-9	-16
CC1(C)Cc2cccc(OCC(=O)Nc3cc(C(F)(F)F)ccc3N3CCOCC3)c2O1	30*	25	-12	0	-3	-9
Cc1cc(OCC(=O)Nc2nccs2)c2c(C)cc(=O)oc2c1	-5	12	-1	0	0	-10
O=C(Nc1cccc2c(=O)[nH][nH]c(=O)c12)c1ccc([N+](=O)[O-])cc1	0	0	0	0	-2	8
COc1ccc(S(=O)(=O)N2CCOCC2)cc1NC(=O)c1ccc(=O)[nH]c1	54*	-10	6	1	-3	-3
SMILES	CHO-K1 Ca antag	CHRM1 antagonist	CHRM1 PAM	M1 ag parental	CHRM1 agonist	CHO-K1 Ca PAM
CN1CCCC(OC(=O)CCCCC(=O)OC2CCCN(C)C2)C1 (centres undefined)	26*	2	1	-1	-4	-6
COc1ccc(S(=O)(=O)Nc2ccccc2C(=O)Nc2nc(-c3ccc(F)cc3)cs2)cc1OC	33*	29	-14	15	-5	-7
CCN1/C(=C/c2ccc3cc(C)ccc3[n+]2CC)Sc2cc(C)c(C)cc21	50*	40*	-18	11	1	-15
Cc1ccc(NC(=O)CSc2nnc(-c3cccnc3)s2)cc1	-6	-5	6	2	-6	26
CNc1ccccc1C(C)(C)c1cn(-c2ccc([N+](=O)[O-])cc2)nn1	-16	-11	8	1	-4	13
CC1CCCC(C)N1C(=O)COC(=O)CNC(=O)c1sc2ccccc2c1Cl (centres undefined)	18	-6	4	19*	-2	-16
CCN(CC)CCCN(Cc1cc2cc3c(cc2[nH]c1=O)OCO3)C(=S)NCCCOC	24*	0	3	0	-9	-22
O=C(c1ccc(Cl)cc1)C1CCCN(Cc2cnn(-c3ccccc3)c2)C1 (centres undefined)	-13	26	-20	4	-7	18
COC(=O)c1ccc(CNC(=O)Cn2cnc(C(=O)Nc3ccc(C)c(C)c3)n2)cc1	-6	3	2	1	-2	23
CCn1c(=O)c2sccc2n(Cc2ccc(C)cc2)c1=O	3	-14	14	0	3	-16
Cc1ccc(C(=O)OCC(=O)c2c[nH]c3ccccc23)cc1NC(=O)c1ccco1	-1	8	1	1	1	-8
COc1cccc(CN2CCSCC2)c1OC	25*	13	-2	0	-5	-26
CCN(CC)C(=O)C1=C(C)N(CCCOC)C(=O)C(CC(=O)NCCc2ccccn2)C1 (centres undefined)	30*	-7	5	0	-4	-12
Cc1ccc(F)cc1C(=O)N1CCCCC1c1cc(C(=O)Nc2ccc(F)c(Cl)c2)no1 (centres undefined)	-4	9	-15	1	-8	12
Cc1cc(C(=O)CSc2nc3ccccc3c(=O)[nH]2)c(C)n1CC1CCCO1 (centres undefined)	24*	25	-10	17*	-2	2
O=S(=O)(c1ccc(Cl)c(Cl)c1)c1snnc1-c1ccccc1	-12	75*	-21	1	-4	6
O=C(COc1ccc(Nc2ccccc2)cc1)Nc1ccncc1	9	23	-9	15*	3	-18
c1ccc(Cc2noc(CN3CCN(C4CCc5ccccc5C4)CC3)n2)cc1 (centres undefined)	-14	88*	-27	2	-8	3
COC(=O)N1C2CCCCC2=NN(c2ccccc2)N1C(=O)OC (centres undefined)	7	1	11	0	12	-5
COc1ccc(CCNc2ncnc3cc(OC)c(OC)cc23)cc1OC	-9	8	-7	16*	-1	-5
O=C(Nc1ccc(S(=O)(=O)Nc2ncccn2)cc1)c1ccc(Br)o1	1	-4	7	18*	-1	13
COC(=O)c1[nH]c2cc(OC)ccc2c1NC(=O)CCN1CCN(c2ccccc2)CC1	4	-4	7	1	-4	5
